Experimental data as given in ChEMBL document CHEMBL4808148, “HDAC6 screening dataset using tau-based substrate in an enzymatic assay yields selective inhibitors and activators” (2021).
Out of some 5,600 compounds screened, about 390 (7%) showed an effect of 50% or more. This excerpt belongs to a sample that is enriched for strong results. Residues, ends and D or L forms follow the SMILES beside them. *: point of attachment. PhAc = O=C(Cc1ccccc1)*

Assays:
[1] = target: T1, Protein deacetylase HDAC6 (Homo sapiens) (UniProt Q9UBN7); conditions: at 10 µM
T1 sequence (whole entry): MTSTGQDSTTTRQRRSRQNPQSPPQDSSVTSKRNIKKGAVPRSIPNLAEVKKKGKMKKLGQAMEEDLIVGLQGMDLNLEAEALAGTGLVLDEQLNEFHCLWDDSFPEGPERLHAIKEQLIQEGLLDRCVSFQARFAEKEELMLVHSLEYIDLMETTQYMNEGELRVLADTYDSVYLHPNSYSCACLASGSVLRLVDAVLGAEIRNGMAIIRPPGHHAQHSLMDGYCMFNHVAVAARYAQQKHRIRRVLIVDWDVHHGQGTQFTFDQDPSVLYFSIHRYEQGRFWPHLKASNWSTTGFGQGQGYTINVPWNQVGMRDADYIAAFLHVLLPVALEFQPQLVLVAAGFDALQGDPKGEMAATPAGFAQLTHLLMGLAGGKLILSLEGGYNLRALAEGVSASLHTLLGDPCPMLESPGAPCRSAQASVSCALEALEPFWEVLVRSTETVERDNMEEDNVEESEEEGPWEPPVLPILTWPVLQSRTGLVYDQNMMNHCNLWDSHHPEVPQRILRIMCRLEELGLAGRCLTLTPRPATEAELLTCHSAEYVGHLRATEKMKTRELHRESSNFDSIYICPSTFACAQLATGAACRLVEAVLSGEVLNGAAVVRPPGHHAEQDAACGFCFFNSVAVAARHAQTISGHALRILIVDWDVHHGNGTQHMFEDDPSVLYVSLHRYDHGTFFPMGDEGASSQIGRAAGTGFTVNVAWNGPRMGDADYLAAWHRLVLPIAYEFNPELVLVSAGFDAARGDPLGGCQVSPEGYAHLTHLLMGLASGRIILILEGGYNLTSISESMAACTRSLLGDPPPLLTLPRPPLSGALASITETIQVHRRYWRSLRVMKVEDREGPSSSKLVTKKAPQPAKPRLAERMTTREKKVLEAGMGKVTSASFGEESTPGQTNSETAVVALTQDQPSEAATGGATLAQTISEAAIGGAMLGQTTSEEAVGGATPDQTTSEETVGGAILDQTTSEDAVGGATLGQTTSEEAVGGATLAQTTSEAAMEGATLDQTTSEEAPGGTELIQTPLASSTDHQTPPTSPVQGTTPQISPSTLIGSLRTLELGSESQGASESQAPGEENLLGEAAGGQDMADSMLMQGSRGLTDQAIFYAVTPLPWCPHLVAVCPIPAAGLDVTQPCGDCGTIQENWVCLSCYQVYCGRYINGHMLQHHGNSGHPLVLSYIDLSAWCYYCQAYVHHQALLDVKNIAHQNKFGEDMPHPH

[2] = target: Protein deacetylase HDAC6 (Homo sapiens) (UniProt Q9UBN7); conditions: at 10 µM; remark: listed apart in the source

Compound	inhibition [1] [%]	inhibition [2] [%]
CC(C)C[C@H](NC(=O)[C@H](CCCCN)NC(=O)[C@H](CCCNC(=N)N)NC(=O)[C@H](C)NC(=O)[C@H](CO)NC(=O)[C@H](CCCCN)NC(=O)[C@H](CCCNC(=N)N)NC(=O)[C@H](C)NC(=O)CNC(=O)[C@@H](NC(=O)[C@H](Cc1ccccc1)NC(=O)CNC(=O)CNC(=O)[C@@H](N)Cc1ccccc1)[C@@H](C)O)C(=O)N[C@@H](C)C(=O)N[C@@H](CC(N)=O)C(=O)N[C@@H](CCC(N)=O)C(=O)O	3.21	–
NC(=O)Cc1cccc(C(=O)c2ccccc2)c1N	48.4	–
O=C(Nc1cc(C(F)(F)F)cc(C(F)(F)F)c1)Nc1c(Br)cc(Br)cc1-c1nnn[nH]1	0.45	–
COC(=O)N[C@@H](C)CNc1nccc(-c2cn(C(C)C)nc2-c2cc(Cl)cc(NS(C)(=O)=O)c2F)n1	-2.53	–
CCCCCN(CCCOC)C(=O)[C@@H](CCC(=O)O)NC(=O)c1ccc(Cl)c(Cl)c1	9.58	–
CCCCCCCCCCCCCCCCCC[S+](CCC)c1ccccc1C(=O)OCC (stereo not drawn)	21	–
CC(C)OC(=O)Nc1cccc(Cl)c1	81	–
O=C(NCC1CCOCC1)c1cnc(Nc2ccc(Cl)cc2Cl)nc1C(F)(F)F	-5.57	–
CC(CC(c1ccccc1)c1ccccc1)NC(C)(C)C (stereo not drawn)	13.9	–
Cc1ccc(Cl)c(OCC(O)CNC(C)(C)C)c1 (stereo not drawn)	14.8	–
O=C(Nc1ccc(Br)cc1)c1cc(Br)cc(Br)c1O	100	–
O=C(c1cn(Cc2cncn2Cc2ccc(Br)cc2)cc1-c1cccc2ccccc12)N1CCOCC1	-6.62	–
Cc1ccc(=O)n(-c2ccc(O)cc2)c1	1.55	–
O=C(Nc1cccc(Cl)c1)c1ccccn1	104	–
CC(=O)c1ccc2c(c1)N(CCCN(C)C)c1ccccc1S2	43.7	–
CC(C)Cc1ccc(C(C)C(=O)NCCO)cc1 (stereo not drawn)	5.6	–
O=C(O)C1CSCN1 (stereo not drawn)	8.04	–
COc1cc(NC(=O)c2ccccn2)ccc1Cl	101	–
O=C(NCCN1CCC2(CC1)C(=O)NCN2c1cccc(F)c1)c1ccc(F)c(F)c1	7.38	–
CC(C)c1cnn2c(NCc3ccccc3)cc(NCCCCCCN)nc12	61.1	–
CC(=O)O[C@H]1C[C@@H]2CC[C@@H]3[C@H](CC[C@@]4(C)[C@H]3C[C@H](N3CC[N+](C)(C)CC3)[C@@H]4OC(C)=O)[C@@]2(C)C[C@@H]1N1CC[N+](C)(C)CC1	-3.02	–
O=C(Nc1cc(C(F)(F)F)cc(C(F)(F)F)c1)c1cc(Cl)ccc1O	3.28	–
C[C@]12CC[C@@H]3c4ccc(O)cc4CC[C@H]3[C@@H]1[C@@H](O)[C@@H](O)[C@@H]2O	5.04	–
CCc1nc(C)ccc1O	3.81	–
CN1c2ccccc2C(NCCCCCCC(=O)O)c2ccc(Cl)cc2S1(=O)=O (stereo not drawn)	64.5	–

Compound	inhibition [1] [%]	inhibition [2] [%]
O=C(NNc1ccccc1)c1ccncc1	19	–
CCCCc1ccc(C(N)=O)nc1	32.3	–
CN1CCN(c2ccc3ccccc3n2)CC1	44.6	–
COC(=O)c1ccc2c(c1)nc(NC(=O)c1ccccc1)n2CCCc1ccccc1	-9.35	–
CN1CCC(c2c[nH]c3ccc(O)cc23)CC1	5.85	–
CCN1CCCC(OC(=O)C(c2ccccc2)c2ccccc2)C1 (stereo not drawn)	-1.02	–
Oc1ccc2ccccc2c1	57.1	–
CCCCCCCCCCCCC/C=C/[C@@H](O)[C@@H](N)COP(=O)([O-])OCC[N+](C)(C)C	23.4	–
COC(=O)N1CC[C@@H]2[C@H]1CCC[C@@]2(O)C#Cc1cccc(C)c1	29.3	–
N=C(N)NCCC[C@H](N)C(=O)O	3.94	–
C[C@H](CCC(=O)O)[C@H]1CC[C@H]2[C@@H]3C(=O)C[C@@H]4CC(=O)CC[C@]4(C)[C@H]3CC(=O)[C@]12C	-6.77	–
Oc1ncc(N(CCCl)CCCl)c(O)n1	2.6	–
CCN(CC)CCCCC(NC(=O)c1ccc([N+](=O)[O-])cc1)c1ccccc1 (stereo not drawn)	-1.83	–
CC(CNC1CCCCC1)OC(=O)c1ccccc1 (stereo not drawn)	34.8	–
O=C(O)[C@@H](c1ccc(OCc2ccc3ccccc3n2)cc1)C1CCCC1	93.6	–
C[C@H](N)C(=O)NCC(=O)N[C@H]1CSSC[C@@H](C(=O)O)NC(=O)[C@H](CO)NC(=O)[C@H]([C@@H](C)O)NC(=O)[C@H](Cc2ccccc2)NC(=O)[C@H]([C@@H](C)O)NC(=O)[C@H](CCCCN)NC(=O)[C@H](Cc2c[nH]c3ccccc23)NC(=O)[C@H](Cc2ccccc2)NC(=O)[C@H](Cc2ccccc2)NC(=O)[C@H](CC(N)=O)NC(=O)[C@H](CCCCN)NC1=O	15.2	–
CC(C)Oc1ccc(-c2nc(-c3cccc4c3CCC4NCCC(=O)O)no2)cc1C#N (stereo not drawn)	25.6	–
O=C(O)c1ccc(-c2ccc3cc(C45CC6CC(CC(C6)C4)C5)c(O)cc3c2)cc1	-6.28	–
CN[C@@H]1[C@H](O[C@H]2[C@H](O[C@H]3[C@H](O)[C@@H](O)[C@H](NC(=N)N)[C@@H](O)[C@@H]3NC(=N)N)O[C@@H](C)[C@]2(O)CO)O[C@@H](CO)[C@H](O)[C@H]1O	8.93	–
O=c1c2c[nH]c3ccccc3c-2nn1-c1ccc(Cl)cc1	97.1	–
C/C(=N\NC(=N)N)c1cc(NC(=O)CCCCCCCCC(=O)Nc2cc(/C(C)=N/NC(=N)N)cc(/C(C)=N/NC(=N)N)c2)cc(/C(C)=N/NC(=N)N)c1	77.6	–
Cc1cc(C)c(NC(=O)N(Cc2ccc3c(c2)Cc2ccccc2-3)C2CCCCCC2)c(C)c1	0.9	–
CN1CCN(c2cccc3[nH]c(=O)oc23)CC1	26.1	–
O=C(O)CCCCCCNC1c2ccccc2CCc2ccccc21	0.36	–
CO/N=C(\C(=O)N[C@@H]1C(=O)N2C(C(=O)O)=C(CSC(=O)c3ccco3)CS[C@H]12)c1csc(N)n1	22.4	–

Compound	inhibition [1] [%]	inhibition [2] [%]
O=C(O)CCc1ccc(NCc2cccc3c2CCCN3CCOc2ccccc2)cc1F	8.07	–
Oc1ccc(Cl)cc1	-5.79	–
O=C(Nc1ncc(SCCN2CCCC2)s1)[C@]1(c2ccc(S(=O)(=O)C3CC3)cc2)C[C@H]1C1CCCCC1	-4.35	–
COc1cc(C(=O)c2c(C)oc3c(O)c(OC)ccc23)cc(OC)c1OC	31.9	–
Cc1nc(N(C)C(=O)Cc2ccc(-c3ccccn3)cc2)sc1S(N)(=O)=O	23.9	–
Cc1ccc(C(=O)Nc2ccc(CN3CCN(C)CC3)c(C(F)(F)F)c2)cc1C#Cc1cnc2[nH]ncc2c1	69	–
CC(C)Oc1ccc(-c2cnc3c(-c4ccnc5ccccc45)cnn3c2)cc1	-2.96	–
O=C(c1ccc(OCCCc2c[nH]cn2)cc1)C1CC1	70.7	–
CC[C@H]1[C@@H](O)[C@@H]2[C@H](CC[C@]3(C)[C@@H]([C@H](C)CCOS(=O)(=O)O)CC[C@@H]23)[C@@]2(C)CC[C@@H](O)C[C@@H]12	-1.78	–
C[n+]1ccccc1CN=O	10.8	–
CC1=C[C@H](O)CC(C)(C)[C@H]1/C=C/C(C)=C/C=C/C(C)=C/C=C/C=C(C)/C=C/C=C(C)/C=C/C1=C(C)C[C@@H](O)CC1(C)C	5.04	–
NCC1CC(=O)N(Cc2ccccc2)C1 (stereo not drawn)	0.62	–
O=C(CCCl)NCCc1ccccc1	11.9	–
O=C(NO)c1cnc(N2CCN(S(=O)(=O)c3ccc4ccccc4c3)CC2)nc1	102	–
CCn1c(O)nnc1-c1ccc(Cl)cc1	4.14	–
CC12CCC(=O)C=C1CCC1C2[C@@H](O)CC2(C)C1CC[C@]2(O)C(=O)COP(=O)(O)O (stereo partly drawn)	2.87	–
CN(C)CCC=C1c2ccccc2CCc2ccccc21	60.4	–
C[C@H]1CN(Cc2ccc(CC(=O)N3CCC(Nc4cccc(F)c4)CC3)cc2)CCN1	44.9	–
Nc1c(CC(=O)O)cccc1C(=O)c1ccc(Br)cc1	69.8	–
COc1cccc2c1c(O)c(C(=O)N(C)c1ccc(C(F)(F)F)cc1)c(=O)n2C	-4.13	–
Cc1c(F)cc(C(=O)NC2CC2)cc1-c1c(F)cn2c(C(C)(C)C)nnc2c1F	-2	–
COc1ccc2cc(-c3cc(-c4cc(Cl)cc(Cl)c4)nn3[C@@H](C)c3ccc(C(=O)NCCC(=O)O)cc3)ccc2c1	18.3	–
C[C@H](N)Cc1c[nH]cn1	7.87	–
CC(C)(CO)CCCCCCC(C)(C)CO	17.3	–
O=C(O)c1ccccc1Nc1cccc(C(F)(F)F)c1	30.6	–

Compound	inhibition [1] [%]	inhibition [2] [%]
Cc1cc(OCc2nc(-c3ccccc3Cl)cs2)ccc1OCC(=O)O	33.8	–
CCOC(=O)CNC(=O)[C@@H]1CCCN1C(=O)Cc1ccccc1 (PhAc-Pro-Gly-OEt)	4.19	–
CCOc1ccc(S(=O)(=O)O)c2cccnc12	102	–
NC(=S)N/N=C/c1coc2ccccc2c1=O	54.7	–
O=C1c2cc(Cl)ccc2OC2CCON12 (stereo not drawn)	8.29	–
COc1ccc(S(=O)(=O)N2CCCN(S(=O)(=O)c3ccc(OC)c(OC)c3)CC2)cc1OC	5.48	–
CCOC(=O)c1c(/C(C#N)=C\N)c2ccc(Cl)c(Cl)c2n1C	0.46	–
HYALURONIC ACID, CHEMBL5314376	–	-9.36
CS(=O)(=O)CS(=O)(=O)OCCCl	9.47	–
C=C1/C(=C\C=C2/CCC[C@]3(C)[C@@H]([C@H](C)/C=C/[C@H](C)C(C)(C)O)CC[C@@H]23)C[C@@H](O)C[C@@H]1O	-3.96	–
CCCSc1ccc2[nH]c(NC(=O)OC)nc2c1	58.8	–
Nc1nc(OCc2cc(Br)cs2)c2[nH]cnc2n1	65.4	–
NC(=O)OCCCc1ccccc1	15.1	–
Brc1c(Br)c(Br)c2[nH]nnc2c1Br	55.5	–
CC(C)(C)C#Cc1cc(N(C(=O)[C@H]2CC[C@H](C)CC2)[C@H]2CC[C@@H](O)CC2)c(C(=O)O)s1	26.8	–
O=C(NCCN1CCN(c2ncccn2)CC1)C12CC3CC(CC(C3)C1)C2	-4.05	–
O[C@@](Cc1nc(CC2(C(F)(F)F)CC2)c[nH]1)(c1ccc(-n2cccn2)cc1)C(F)(F)F	-0.94	–
Cc1c[nH]c2ncnc(N3CCC(CN)(C(=O)Nc4cccc(OC(=O)N(C)C)c4)CC3)c12	25.2	–
C[C@H](/C=C/[C@H](C)C(C)(C)O)[C@H]1CC[C@H]2/C(=C/C=C3C[C@@H](O)C[C@H](O)C3)CCC[C@]12C	9.32	–
CC(C)C(N)=O	26.5	–
CNC(=O)Oc1cccc2ccccc12	25.3	–
COc1ccc(-c2cnc3c(-c4cccc5ncccc45)cnn3c2)cc1	-9.41	–
CC(C)(C)c1[nH]cnc1/C=c1\[nH]c(=O)/c(=C/c2ccccc2)[nH]c1=O	77.4	–
